Each structure is given as a SMILES string. Records with an inconclusive call do not appear. Calls of active or inactive are those of the source. Rule for the calls: active = hit-call score of the fitted dose curve at least 0.9, where 1 is the maximum; inconclusive = response in the unintended direction; inactive = score below 0.9.

Sequence of Nuclear receptor subfamily 1 group I member 2 (Homo sapiens) (O75469 whole entry, looked up): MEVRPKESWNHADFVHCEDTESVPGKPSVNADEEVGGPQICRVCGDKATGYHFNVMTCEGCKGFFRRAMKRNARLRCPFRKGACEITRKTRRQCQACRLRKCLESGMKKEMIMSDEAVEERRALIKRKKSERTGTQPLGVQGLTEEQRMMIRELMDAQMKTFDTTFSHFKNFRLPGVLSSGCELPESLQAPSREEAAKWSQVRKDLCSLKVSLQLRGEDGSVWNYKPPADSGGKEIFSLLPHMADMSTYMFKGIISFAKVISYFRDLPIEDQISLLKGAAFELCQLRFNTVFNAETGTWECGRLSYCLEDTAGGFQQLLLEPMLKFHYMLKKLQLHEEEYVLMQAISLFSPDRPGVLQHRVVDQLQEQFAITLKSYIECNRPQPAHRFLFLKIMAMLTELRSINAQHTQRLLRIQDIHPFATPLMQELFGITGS

The assay addresses Nuclear receptor subfamily 1 group I member 2 (Homo sapiens) (UniProt O75469). As to the kind of experiment: ATG_PXR_TRANS: Attagene TRANS-FACTORIAL HepG2 Assay for human Pregnane X Receptor (PXR) (AID 2283008). The procedure:
ATG_TRANS is a cell-based, multiplexed-readout assay that uses HepG2, a human liver cell line, with measurements taken at 24 hours after chemical dosing in a 24-well plate.ATG_PXR_TRANS is one of 30 assay component(s) measured or calculated from the ATG_TRANS assay. It is designed to make measurements of mRNA induction, a form of inducible reporter, as detected with fluorescence intensity signals by Reverse transcription polymerase chain reaction (RT-PCR) and Capillary electrophoresis technology.Data from the assay component ATG_PXR_TRANS was analyzed into 1 assay endpoint. This assay endpoint, ATG_PXR_TRANS, was analyzed in the positive analysis fitting direction relative to DMSO as the negative control and baseline of activity. Using a type of inducible reporter, measures of mRNA for gain-of-signal activity can be used to understand the reporter gene at the transcription factor-level as they relate to the gene NR1I2. Furthermore, this assay endpoint can be referred to as a primary readout, because this assay has produced multiple assay endpoints where this one serves a reporter gene function. To generalize the intended target to other relatable targets, this assay endpoint is annotated to the nuclear receptor intended target family, where the subfamily is non-steroidal.
Human liver HepG2 cells are transiently transfected with multiple reporter transcription units (MRTUs) in 6-well plates using FuGene 6 reagent (Roche; 3 ml FuGene/1 mg DNA). The MRTU constructs are regulated by a cis-regulating element (promoter). […] A major difference between the CIS and TRANS system is that in CIS activities of endogenous TFs are measured, whereas the TRANS assay evaluates changes in activities of exogenous, chimeric NR-Gal4 proteins. […] At the end of 24 hour incubation, total RNA was isolated using TriZol reagent (Invitrogen). The isolated RNA is then reverse-transcribed using oligo(dT) primer and Mo-MLV reverse transcriptase (Invitrogen) with DNAse I (Ambion) treatment for 30 min. The one-tenth of the produced cDNA was amplified by PCR using Taq DNA polymerase (Invitrogen) and two reporter sequence-specific primers. The PCR products were fluorescently labeled by primer extension with 6-arboxyfluorescein (6-FAM) 5'-labeled reporter sequence-specific primer (2 min at 95 C, 20 s at 68 C and 10 min at 72 C) and these products were digested with 5U of HpaI (New England Biolabs) for 2h at 37 C. The fragments were purified using Qiaquick PCR columns (Qiagen), analyzed on an ABI 3130xL genetic analyzer (Applied Biosystems) with peak positions identified by using a set of X-rhodamine (ROX)-labeled MapMarker1000 molecular weight standards (BioVentures). The raw capillary electrophoresis data was processed using Attagraph software (Attagene).
With `CC(C)(C)c1ccc(OC(=O)c2ccccc2O)cc1`, the molecule was classed as inactive.

In the case of `CCCNC(=O)NS(=O)(=O)c1ccc(Cl)cc1`, the molecule was called inactive.

With `O=C(Nc1ccccc1)c1ccccc1O`, the outcome was inactive.

For the molecule `CC[C@H]1OC(=O)[C@H](C)[C@@H](O[C@H]2C[C@@](C)(OC)[C@@H](O)[C@H](C)O2)[C@H](C)[C@@H](O[C@@H]2O[C@H](C)C[C@H](N(C)C)[C@H]2O)[C@](C)(O)C[C@@H](C)C(=NOCOCCOC)[C@H](C)[C@@H](O)[C@]1(C)O`, the call was inactive.

Regarding `O=C1Nc2ccccc2C1(c1ccc(O)cc1)c1ccc(O)cc1`, the outcome was inactive.

For the molecule `[Cl][Bi]([Cl])([c]1ccccc1)([c]1ccccc1)[c]1ccccc1`, the molecule was called inactive.

For the molecule `CC(=O)[C@H]1[C@H](C#N)C[C@H]2[C@@H]3CC=C4C[C@@H](O)CC[C@]4(C)[C@H]3CC[C@@]21C`, the result was inactive.

As for `Cc1ccc2c(c1)C(=O)c1ccccc1C2=O`, the half-maximal activity concentration (AC50) is 6180 nM (active).

As for `COCc1c(C(C)C)nc(C(C)C)c(/C=C/[C@@H](O)C[C@@H](O)CC(=O)O)c1-c1ccc(F)cc1`, the AC50 was 1760 nM (active).

For the molecule `CC=CCO`, the result was inactive.

Regarding `Cc1ccc([N+](=O)[O-])cc1S(=O)(=O)O`, the result was inactive.

As to `ON(Cc1ccccc1)Cc1ccccc1`, the AC50 was 17200 nM (active).

For the molecule `C[Si](C)(CCCN)O[Si](C)(C)CCCN`, the result was inactive.

`Cc1cccc(OCCOc2cccc(C)c2)c1`: the molecule was classed as inactive.

In the case of `CCCCCCCCCCCCCOP(=O)(O)O`, the result was inactive.

For `C#CC1(O)CC[C@H]2[C@@H]3CCC4=CCCC[C@@H]4[C@H]3CC[C@@]21C` (stereo not given in full), the AC50 is 2140 nM (active).

`CCCCC(CC)COCC1CO1` (stereo not given): the result was inactive.

As for `CCCCCc1ccc(Cl)cc1`, the molecule was classed as inactive.

Take `CC1=NC(C)OC1C` (stereo not given): the concentration at half-maximal activity (AC50) was 19800 nM (active).

Regarding `CCCCCCOC(=O)C(C)CC` (stereo not given), the result was inactive.

As for `COc1ccc(-c2coc3cc(O)ccc3c2=O)cc1`, the call was inactive.

Take `CC(C)c1ccc(C=O)cc1`: the molecule was classed as inactive.

As to `C(=CC=Nc1ccccc1)C=CNc1ccccc1`, the molecule was classed as inactive.

As for `CC(=O)C=CC1C(C)=CCC(C)C1(C)C` (stereo not given), the concentration at half-maximal activity (AC50) was 1420 nM (active).

Consider `Cc1ccc(C(C)c2ccc(C)c(C)c2)cc1C`, for which the AC50 was 2910 nM (active).

Turning to `CCCCCCCCc1ccc(Nc2ccc(CCCCCCCC)cc2)cc1`, the AC50 was 1680 nM (active).

With `CCCc1ccc(OC)cc1`, the outcome was inactive.

On to `c1c[nH]cn1`, for which the outcome was inactive.

As to `O=C1CCCN1CCO`, the molecule was classed as inactive.

With `CCCCCCCCCCCCCCCCCC#N`, the molecule was called inactive.

As for `O=C1CCC(=O)N1Cl`, the molecule was called inactive.

On to `O=C(O)c1ccccc1Nc1cccc(C(F)(F)F)c1`, for which the call was inactive.

Regarding `C=C(C)[C@H]1CC=C(C)CC1`, the molecule was called inactive.

For `Cc1cccc(N)n1`, the outcome was inactive.

Consider `C=CC(=O)OCCOC(=O)C=C`, for which the outcome was inactive.

Turning to `CC(CC=O)CCCC(C)(C)O` (stereo not given), the molecule was called inactive.

For the molecule `CC(C)c1ccc(C#N)cc1`, the outcome was inactive.

Take `CCCCCCCCCCc1ccccc1`: the call was inactive.

On to `CC(C)=CCC/C(C)=C\C#N`, for which the half-maximal activity concentration (AC50) is 29300 nM (active).

On to `CC(C)CCCC(C)CC=O` (stereo not given), for which the molecule was classed as inactive.
